# Measured values from PubChem BioAssay AID504321 (NMMLSC, 2011).
# Active and inactive are the calls of the source.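 How the source made its calls: active means GFP response vs DMSO above 150% with enough events counted; inconclusive means fewer than 70 events counted for a yeast strain; inactive means the rest.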
# Assay: MEP2-GFP expression modulation in yeast, confirmation, flow cytometry, third cherry pick, S. cerevisiae (AID 504321);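 further: median per-cell GFP fluorescence by flow cytometry across all yeast cells; ratio of sample to DMSO median GFP so 100% equals the DMSO level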
# Details: S. cerevisiae MEP2-GFP strain, 3 h, at 10 µM, stronger effect = higher value
row,SMILES,GFP response vs DMSO
1,CN1CCN(C(=O)c2cc(COc3ccc(F)cc3Cl)on2)CC1c1ccccc1 (centres undefined),101% (inactive)
2,CSc1nc(Nc2ccc(Cl)cc2)c(C#N)c(=O)[nH]1,108% (inactive)
3,CNc1nc(N)c([N+](=O)[O-])c(Nc2cccc(Cl)c2)n1,170% (active)
4,COc1ccc(OC)c(N/C(C)=C/C(=O)c2ccccc2)c1,114% (inactive)
5,Cc1ccc(Nc2cc(=O)[nH]c(=O)[nH]2)cc1C,114% (inactive)
6,COc1cc(OC)cc(C(=O)Nc2ccc(-c3nc4ccccc4o3)cc2)c1,110% (inactive)
7,COc1ccccc1-c1cc(C(F)(F)F)nc(S(C)(=O)=O)n1,142% (inactive)
8,CC(=O)C(Cl)C(=O)Nc1ccccc1 (centres undefined),118% (inactive)
9,O=C(Nc1ccccc1)O/N=C1\CCCCC1c1ccc([N+](=O)[O-])cc1[N+](=O)[O-] (centres undefined),105% (inactive)
10,CCc1c(C)nc2c(OC)cccc2c1Cl,110% (inactive)
11,C=CCNc1ncnc2ccc(Br)cc12,110% (inactive)
12,Cc1cc(C)c(NC(=O)CC(=O)c2ccccc2)c(Cl)c1,105% (inactive)
13,CNc1nc(N)c([N+](=O)[O-])c(Nc2ccccc2OC)n1,105% (inactive)
14,Cc1ccc(NN2C(=O)C=C(c3ccccc3)C2=O)cc1,140% (inactive)
15,COc1ccccc1Nc1nc(NCCCN(C)C)nc(N)c1[N+](=O)[O-],112% (inactive)
16,OCc1ccnc2c(O)cccc12,108% (inactive)
17,CC(=O)NCCOc1cccc2cccnc12,110% (inactive)
18,C[n+]1cccc2c(Br)ccc([O-])c21,114% (inactive)
19,O=C(O)CCS(=O)(=O)c1nc(-c2cccs2)cc(C(F)(F)F)n1,116% (inactive)
20,COCCCNc1nc(N)c([N+](=O)[O-])c(Nc2cc(OC)ccc2OC)n1,110% (inactive)

row,SMILES,GFP response vs DMSO
1,Nc1c(O)ccc2c1C(=O)c1ccccc1C2=O,105% (inactive)
2,NC(=O)c1ccnc2c(O)cccc12,108% (inactive)
3,C=CCNc1ncnc2ccccc12,114% (inactive)
4,Brc1ccc2ncnc(NCc3ccccc3)c2c1,105% (inactive)
5,COc1cccc(NC(=O)CC(C)=O)c1,108% (inactive)
6,Cc1nc(Nc2ccc(Br)cc2Br)c([N+](=O)[O-])c(=O)[nH]1,112% (inactive)
7,CC(=O)Nn1cnc2c(c1=O)C1(CCCC1)Cc1ccccc1-2,105% (inactive)
8,Nc1cccc2c1C(=O)c1ccc(Cl)cc1C2=O,116% (inactive)
9,COc1cccc(N/C=C/C(=O)c2ccc(Cl)cc2)c1,114% (inactive)
10,Cc1ccc(Nc2cc(=O)[nH]c(=O)[nH]2)cc1Cl,101% (inactive)
11,C=CCNc1nc(N)c([N+](=O)[O-])c(Nc2cccc(Cl)c2)n1,108% (inactive)
12,CCC(C)Nc1nc(N)c([N+](=O)[O-])c(Nc2cc(OC)ccc2OC)n1 (centres undefined),114% (inactive)
13,CNc1cccc2c1C(=O)c1ccccc1C2=O,114% (inactive)
14,O=C(/C=C/Nc1cccc(O)c1)c1ccccc1,112% (inactive)
15,COc1ccc(OC)c2c(=O)cc(C(=O)O)[nH]c12,105% (inactive)
16,O=C(O)c1ccc(C=NNC(=O)c2cccc3ccccc23)cc1,103% (inactive)
17,Cc1ccc(-c2cc(C(F)F)nc(S(C)(=O)=O)n2)cc1,121% (inactive)
18,CCN(CC)C(=O)Oc1ccnc2cc(Cl)ccc12,110% (inactive)
19,COc1cccc(N/C(C)=C/C(=O)c2ccc(Br)cc2)c1,101% (inactive)
